PubChem BioAssay AID1159580 (chemical genetic matrix, 2015)
Out of some 5,500 compounds screened, about 2,000 (36%) were called active. Roughly 18% stayed inconclusive and do not appear here. Rule as the data show it: active = normalized growth mostly below about 0.91 (no sharp cut-off); inconclusive = no clear call, values can overlap the other calls; inactive = mostly above about 0.92. Some of the results follow.

Assay: chemical genetic growth profiling, strain panel (AID 1159580);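 also: tested at 20 µM; growth read once vehicle control cultures reached saturation at 30 °C; 1 = growth at the plate median or of vehicle wells; lower values mean less growth of the strain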
Conditions: growth OD

Measured: normalized growth

COc1cccc(OC)c1C(=O)N[C@@H]1C(=O)N2[C@@H]1SC(C)(C)[C@@H]2C(=O)O
inactive: S. cerevisiae deletion strains, locus YJR066W, strain TOR1, active compounds read low 0.974 | S. cerevisiae deletion strains, locus YJR075W, strain HOC1, active compounds read low 0.998 | S. cerevisiae deletion strains, locus YKL009W, strain mrt4, active compounds read low 0.946 | S. cerevisiae deletion strains, locus YKL068W, active compounds read low 0.975 | S. cerevisiae deletion strains, locus YKL085W, strain MDH1 (second series), active compounds read low 0.986 | S. cerevisiae deletion strains, locus YKL085W, strain MDH1, active compounds read low 0.986 | S. cerevisiae deletion strains, locus YKL160W, strain elf1, active compounds read low 0.978 | S. cerevisiae deletion strains, locus YKR001C, strain vps1, active compounds read low 0.973 | S. cerevisiae deletion strains, locus YKR026C, strain gcn3, active compounds read low 1 | S. cerevisiae deletion strains, locus YKR091W, strain srl3, active compounds read low 1 | S. cerevisiae deletion strains, locus YLL001W, strain dnm1, active compounds read low 0.963 | S. cerevisiae deletion strains, locus YLL026W, active compounds read low 0.993 | S. cerevisiae deletion strains, locus YLL041C, strain sdh2, active compounds read low 0.994 | S. cerevisiae deletion strains, locus YLR027C, strain aat2, active compounds read low 0.995 | S. cerevisiae deletion strains, locus YLR039C, strain RIC1, active compounds read low 1 | S. cerevisiae deletion strains, locus YLR058C, strain SHM2, active compounds read low 1.01 | S. cerevisiae deletion strains, locus YLR102C, strain apc9, active compounds read low 0.985 | S. cerevisiae deletion strains, locus YLR113W, strain HOG1, active compounds read low 0.982 | S. cerevisiae deletion strains, locus YLR221C, strain rsa3, active compounds read low 1 | S. cerevisiae deletion strains, locus YLR258W, strain gsy2, active compounds read low 0.999 | S. cerevisiae deletion strains, locus YLR262C, strain YPT6 (second series), active compounds read low 1 | S. cerevisiae deletion strains, locus YLR262C, strain YPT6, active compounds read low 1.03 | S. cerevisiae deletion strains, locus YLR268W, strain sec22, active compounds read low 0.993 | S. cerevisiae deletion strains, locus YLR320W, strain mms22, active compounds read low 0.986 | S. cerevisiae deletion strains, locus YLR330W, strain CHS5, active compounds read low 0.993 | S. cerevisiae deletion strains, locus YLR342W, strain FKS1 (second series), active compounds read low 1.03 | S. cerevisiae deletion strains, locus YLR342W, strain FKS1, active compounds read low 0.988 | S. cerevisiae deletion strains, locus YLR357W, strain rsc2, active compounds read low 0.994 | S. cerevisiae deletion strains, locus YLR370C, strain arc18, active compounds read low 1.01 | S. cerevisiae deletion strains, locus YLR371W, strain rom2, active compounds read low 0.993 | S. cerevisiae deletion strains, locus YLR384C, strain iki3, active compounds read low 0.991 | S. cerevisiae deletion strains, locus YLR418C, strain cdc73, active compounds read low 0.996 | S. cerevisiae deletion strains, locus YML016C, strain PPZ1, active compounds read low 1 | S. cerevisiae deletion strains, locus YML032C, strain rad52, active compounds read low 0.991 | S. cerevisiae deletion strains, locus YML120C, strain ndi1, active compounds read low 0.992 | S. cerevisiae deletion strains, locus YML124C, strain tub3, active compounds read low 0.991 | S. cerevisiae deletion strains, locus YMR058W, strain fet3, active compounds read low 1 | S. cerevisiae deletion strains, locus YMR078C, strain ctf18, active compounds read low 0.995 | S. cerevisiae deletion strains, locus YMR125W, strain sto1, active compounds read low 1.02 | S. cerevisiae deletion strains, locus YMR129W, active compounds read low 0.992 | S. cerevisiae deletion strains, locus YMR205C, strain PFK2, active compounds read low 0.991 | S. cerevisiae deletion strains, locus YMR223W, strain ubp8, active compounds read low 1.01 | S. cerevisiae deletion strains, locus YMR231W, strain pep5, active compounds read low 0.997 | S. cerevisiae deletion strains, locus YMR263W, strain SAP30, active compounds read low 0.972 | S. cerevisiae deletion strains, locus YMR307W, strain GAS1, active compounds read low 1.25 | S. cerevisiae deletion strains, locus YNL067W, strain RPL9B, active compounds read low 0.962 | S. cerevisiae deletion strains, locus YNL071W, strain lat1, active compounds read low 1 | S. cerevisiae deletion strains, locus YNL128W, strain TEP1, active compounds read low 0.974 | S. cerevisiae deletion strains, locus YNL153C, strain GIM3, active compounds read low 1.01 | S. cerevisiae deletion strains, locus YNL183C, strain NPR1, active compounds read low 0.971 | S. cerevisiae deletion strains, locus YNL209W, strain ssb2, active compounds read low 1.01 | S. cerevisiae deletion strains, locus YNL233W, strain BNI4, active compounds read low 1.01 | S. cerevisiae deletion strains, locus YNL248C, strain rpa49, active compounds read low 1.01 | S. cerevisiae deletion strains, locus YNL250W, strain rad50, active compounds read low 0.921 | S. cerevisiae deletion strains, locus YNL271C, strain bni1, active compounds read low 0.991 | S. cerevisiae deletion strains, locus YNL298W, strain CLA4, active compounds read low 0.98 | S. cerevisiae deletion strains, locus YNL307C, strain MCK1, active compounds read low 1 | S. cerevisiae deletion strains, locus YNL322C, strain KRE1 (second series), active compounds read low 1.01 | S. cerevisiae deletion strains, locus YNL322C, strain KRE1, active compounds read low 1 | S. cerevisiae deletion strains, locus YNR049C, strain mso1, active compounds read low 0.995 | S. cerevisiae deletion strains, locus YNR052C, strain pop2, active compounds read low 0.987 | S. cerevisiae deletion strains, locus YOL006C, strain TOP1, active compounds read low 1.01 | S. cerevisiae deletion strains, locus YOL012C, strain htz1 0.716 | S. cerevisiae deletion strains, locus YOR001W, strain rrp6, active compounds read low 0.99 | S. cerevisiae deletion strains, locus YOR061W, strain CKA2, active compounds read low 1 | S. cerevisiae deletion strains, locus YOR069W, strain VPS5, active compounds read low 0.999 | S. cerevisiae deletion strains, locus YOR070C, strain gyp1, active compounds read low 1.01 | S. cerevisiae deletion strains, locus YOR080W, strain dia2, active compounds read low 0.99 | S. cerevisiae deletion strains, locus YOR083W, strain WHI5, active compounds read low 0.95 | S. cerevisiae deletion strains, locus YOR106W, strain vam3, active compounds read low 0.994 | S. cerevisiae deletion strains, locus YOR136W, strain idh2, active compounds read low 0.992 | S. cerevisiae deletion strains, locus YOR144C, strain elg1, active compounds read low 0.989 | S. cerevisiae deletion strains, locus YOR184W, strain ser1, active compounds read low 0.996 | S. cerevisiae deletion strains, locus YOR231W, strain MKK1, active compounds read low 0.988 | S. cerevisiae deletion strains, locus YOR265W, strain rbl2, active compounds read low 1 | S. cerevisiae deletion strains, locus YOR270C, strain vph1, active compounds read low 1 | S. cerevisiae deletion strains, locus YOR290C, strain snf2, active compounds read low 1 | S. cerevisiae deletion strains, locus YOR316C, strain cot1, active compounds read low 0.977 | S. cerevisiae deletion strains, locus YPL051W, strain arl3, active compounds read low 0.989 | S. cerevisiae deletion strains, locus YPL055C, strain LGE1, active compounds read low 0.968 | S. cerevisiae deletion strains, locus YPL078C, strain atp4, active compounds read low 0.97 | S. cerevisiae deletion strains, locus YPL106C, strain sse1, active compounds read low 1.03 | S. cerevisiae deletion strains, locus YPL240C, strain hsp82, active compounds read low 0.999 | S. cerevisiae deletion strains, locus YPL241C, strain CIN2, active compounds read low 1 | S. cerevisiae deletion strains, locus YPL256C, strain CLN2, active compounds read low 1.06 | S. cerevisiae deletion strains, locus YPR141C, strain kar3, active compounds read low 0.972 | S. cerevisiae deletion strains, locus YPR163C, strain tif3, active compounds read low 0.987 | S. cerevisiae deletion strains, locus YPR167C, strain met16, active compounds read low 0.979 | S. cerevisiae deletion strains, strain wtn01, active compounds read low 1.01 | S. cerevisiae strains, strain wild type, active compounds read low 1
